Laboratory results published in PubChem BioAssay (EPA / NIEHS).
Values joined by “and” are separate entries in the source; they are usually repeats but may differ in a detail not shown here. Equal values may be shown once. Inconclusive results are not listed. The source holds several records for some structures; these can differ, active in one and inactive in another. Active and inactive are the calls of the source. How the source made its calls, unless noted: active means hit-call score of the fitted dose curve at least 0.9, where 1 is the maximum; inconclusive means response in the unintended direction; inactive means score below 0.9.

Legend:
[1] = test system: frog Estrogen Receptor (ER2), gene 100174814; assay: ATG_frER2_XSP2: Attagene TRANS-FACTORIAL Multi-Species (XSP2) HepG2 Assay for frog Estrogen Receptor (ER2) (AID 2283828)
Outline: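 Read-out: reporter transcript levels by RT-PCR with 6-FAM primer extension, HpaI digestion and capillary electrophoresis, scored as induction over DMSO control. Transfected HepG2 carrying Xenopus ER2–GAL4 chimera; compounds incubated 24 h.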

[2] = biological target: mouse Peroxisome Proliferator-activated Receptor gamma (PPARg), Pparg (gene 19016) (UniProt P37238); assay: ATG_mPPARg_XSP2: Attagene TRANS-FACTORIAL Multi-Species (XSP2) HepG2 Assay for mouse Peroxisome Proliferator-activated Receptor gamma (PPARg) (AID 2283830);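 further: hits are gains in reporter mRNA above DMSO so AC50 marks activation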
Outline: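 Multiplexed TRANS reporter readout: after 24 h chemical exposure of transfected HepG2 cells (with 3 nM 6-alpha-fluorotestosterone, 1.5 nM norgestrel present), RNA reverse-transcribed, amplified, 6-FAM-labelled and resolved by capillary electrophoresis; mouse PPARg-Gal4 induction scored against DMSO.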

[3] = biological target: Nuclear receptor subfamily 1 group I member 2 (Mus musculus) (UniProt O54915); assay: ATG_mPXR_XSP2: Attagene TRANS-FACTORIAL Multi-Species (XSP1) HepG2 Assay for mouse Pregnane X Receptor (PXR) (AID 2283831)
Outline: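 Fluorescence signals from capillary electrophoresis of RT-PCR-amplified reporter mRNA give the readout, gain-of-signal versus DMSO. Transfected HepG2 cells, 24 h dosing, medium contained 3 nM 6-alpha-fluorotestosterone and 1.5 nM norgestrel.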

[4] = biological target: zebrafish Thyroid Hormone Receptor alpha (TRa), thraa (gene 30670) (UniProt Q98867); assay: ATG_zfTRa_XSP2: Attagene TRANS-FACTORIAL Multi-Species (XSP1) HepG2 Assay for zebrafish Thyroid Hormone Receptor alpha (TRa) (AID 2283832);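 further: actives raise zebrafish TRa-Gal4 reporter transcript above DMSO baseline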
Outline: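 HepG2, transient MRTU transfection, exogenous NR-Gal4 chimeras; 24 h dosing; mRNA readout via RT-PCR/CE fluorescence; positive direction vs DMSO.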

[5] = test system: zebrafish Peroxisome Proliferator-activated Receptor gamma (PPARg), gene 557037; assay: ATG_zfPPARg_XSP2: Attagene TRANS-FACTORIAL Multi-Species (XSP2) HepG2 Assay for zebrafish Peroxisome Proliferator-activated Receptor gamma (PPARg) (AID 2283833);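 further: reporter mRNA from a zebrafish PPARg GAL4 chimera measured by RT-PCR and capillary electrophoresis; actives increase reporter signal over DMSO so AC50 reflects activation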
Outline: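 HepG2, transient MRTU transfection, 24 h compound; zfPPARg-GAL4 reporter mRNA by RT-PCR + capillary electrophoresis; gain-of-signal vs DMSO.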

[6] = test system: turtle Thyroid Hormone Receptor, alpha (TRa), gene 101949057; assay: ATG_trTRa_XSP2: Attagene TRANS-FACTORIAL Multi-Species (XSP1) HepG2 Assay for turtle Thyroid Hormone Receptor, alpha (TRa) (AID 2283834);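 further: hits raise reporter mRNA over the DMSO baseline so AC50 marks activators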
Outline: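 Multiplexed TRANS reporter assay; HepG2 carrying NR-Gal4 constructs treated 24 h. mRNA of the GAL4-UAS reporter quantified via labelled RT-PCR fragments on a genetic analyzer, vs DMSO negative control.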

[7] = ATG_M_61_XSP2: Attagene TRANS-FACTORIAL Multi-Species (XSP2) HepG2 Assay for M61 Transcription Factor (Internal Marker) (AID 2283835; active means hit-call score of the fitted dose curve at least 0.9, where 1 is the maximum; inactive means score below 0.9;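 further: active means a rise in signal above the DMSO baseline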)
Outline: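 Internal background marker, read as RT-PCR/capillary-electrophoresis reporter mRNA 24 h post-dose in transiently transfected HepG2 cells. Androgen receptor stimulated with 3 nM 6-alpha-fluorotestosterone plus 1.5 nM norgestrel; gain of signal versus DMSO analysed.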

[8] = biological target: zebrafish Thyroid Hormone Receptor beta (TRb), thrb (gene 30607) (UniProt Q9PVE4); assay: ATG_zfTRb_XSP2: Attagene TRANS-FACTORIAL Multi-Species (XSP1) HepG2 Assay for zebrafish Thyroid Hormone Receptor beta (TRb) (AID 2283836);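 on AC50: potency for induction of reporter signal above DMSO so agonist direction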
Outline: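 Transfect HepG2 with multiple reporter transcription units, dose chemical, incubate 24 h. Isolate RNA, reverse-transcribe, amplify and fluorescently label reporter sequences, digest with HpaI, then resolve by capillary electrophoresis. Positive direction fitted against DMSO.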

[9] = biological target: human Thyroid hormone Receptor alpha (TRa), THRA (gene 7067) (UniProt P10827); assay: ATG_hTRa_XSP2: Attagene TRANS-FACTORIAL Multi-Species (XSP2) HepG2 Assay for human Thyroid hormone Receptor alpha (TRa) (AID 2283838)
Outline: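 Reporter transcripts were read by RT-PCR with fluorescent primer extension, HpaI digestion and capillary electrophoresis. These came from HepG2 cells carrying multiplexed TRa-Gal4 TRANS constructs, harvested 24 hours after dosing. The medium also held 6-alpha-fluorotestosterone (3 nM) and norgestrel (1.5 nM), and increases were fitted against DMSO.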

[10] = biological target: human Thyroid hormone Receptor beta (TRb), THRB (gene 7068) (UniProt P10828); assay: ATG_hTRb_XSP2: Attagene TRANS-FACTORIAL Multi-Species (XSP2) HepG2 Assay for human Thyroid hormone Receptor beta (TRb) (AID 2283840);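 further: actives raise reporter mRNA so potency reflects agonist-like gain of signal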
Outline: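 Gain-of-signal reporter transcription, referenced to DMSO, was measured in transiently transfected HepG2 after 24 h exposure; labeled RT-PCR products were resolved by capillary electrophoresis. Assay medium included 3 nM 6-alpha-fluorotestosterone and 1.5 nM norgestrel.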

[11] = biological target: Estrogen receptor (Homo sapiens) (UniProt P03372); assay: ATG_hERa_XSP2: Attagene TRANS-FACTORIAL Multi-Species (XSP2) HepG2 Assay for human Estrogen Receptor (ERa) (AID 2283827)
Outline: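 Trans-activation of exogenous human ERa-Gal4 chimera read in HepG2 as reporter transcript after 24 h exposure; medium included 3 nM 6-alpha-fluorotestosterone and 1.5 nM norgestrel. Quantified by RT-PCR with capillary electrophoresis, positive-direction fitting against DMSO.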

[12] = ATG_XTT_Cytotoxicity_XSP2: Cytotoxicity Assessment in the Attagene TRANS-FACTORIAL Multi-Species (XSP2) HepG2 Assay (AID 2283837)
Outline: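 XTT-based cell number read-out in human HepG2 liver cells carrying transfected reporter units, measured 24 h after chemical dosing. Activity is signal loss versus DMSO baseline.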

[13] = test system: Sodium/Iodide Symporter (NIS), SLC5A5 (gene 6528); assay: CPHEA_Stoker_NIS_Inhibition_RAIU: CPHEA's Radioactive Iodide Uptake (RAIU) Assay for Sodium/Iodide Symporter (NIS) Inhibition, Stoker and Laws Labs (AID 2283841)
Outline: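 HEK293T cells stably expressing human NIS (hNIS-HEK293T-EPA) were exposed to test chemicals at 0.001–100uM (0.5% final DMSO) with 125I at a final 329pM in HBSS/10mM HEPES pH 7.4. After 2 hours at room temperature and ice-cold washes, intracellular 125I was counted as CPM and normalized to DMSO wells.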

[14] = CPHEA_Stoker_NIS_Cytotoxicity: Cytotoxicity Assessment for CPHEA's Radioactive Iodide Uptake (RAIU) Assay for Sodium/Iodide Symporter (NIS) Inhibition, Stoker and Laws Labs (AID 2283897);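 on AC50: active means loss of ATP signal versus DMSO meaning cytotoxicity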
Outline: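 hNIS-HEK293T-EPA human kidney cells were exposed for 2 hours at room temperature to test chemicals (0.001–100uM, 0.5% final DMSO) in HEPES-buffered HBSS, pH 7.4. Viability was read as ATP content by luciferase bioluminescence, loss of signal versus DMSO.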

Measured: AC50

Sequence of zebrafish Thyroid Hormone Receptor alpha (TRa), thraa (gene 30670) (Q98867 whole entry, looked up, the tested form may be a part): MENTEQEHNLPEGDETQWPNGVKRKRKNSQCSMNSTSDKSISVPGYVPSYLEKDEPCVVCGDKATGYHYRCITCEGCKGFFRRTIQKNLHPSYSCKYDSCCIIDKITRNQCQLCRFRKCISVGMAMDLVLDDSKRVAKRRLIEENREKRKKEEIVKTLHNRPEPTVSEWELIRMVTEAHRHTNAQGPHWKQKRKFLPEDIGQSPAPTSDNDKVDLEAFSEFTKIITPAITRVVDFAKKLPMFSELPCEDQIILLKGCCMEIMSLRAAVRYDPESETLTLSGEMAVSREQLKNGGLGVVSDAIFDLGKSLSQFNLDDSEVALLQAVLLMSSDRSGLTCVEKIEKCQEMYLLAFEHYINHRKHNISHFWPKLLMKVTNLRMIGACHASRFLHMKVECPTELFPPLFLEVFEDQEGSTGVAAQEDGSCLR
Sequence of human Thyroid hormone Receptor alpha (TRa), THRA (gene 7067) (P10827 whole entry, looked up, the tested form may be a part): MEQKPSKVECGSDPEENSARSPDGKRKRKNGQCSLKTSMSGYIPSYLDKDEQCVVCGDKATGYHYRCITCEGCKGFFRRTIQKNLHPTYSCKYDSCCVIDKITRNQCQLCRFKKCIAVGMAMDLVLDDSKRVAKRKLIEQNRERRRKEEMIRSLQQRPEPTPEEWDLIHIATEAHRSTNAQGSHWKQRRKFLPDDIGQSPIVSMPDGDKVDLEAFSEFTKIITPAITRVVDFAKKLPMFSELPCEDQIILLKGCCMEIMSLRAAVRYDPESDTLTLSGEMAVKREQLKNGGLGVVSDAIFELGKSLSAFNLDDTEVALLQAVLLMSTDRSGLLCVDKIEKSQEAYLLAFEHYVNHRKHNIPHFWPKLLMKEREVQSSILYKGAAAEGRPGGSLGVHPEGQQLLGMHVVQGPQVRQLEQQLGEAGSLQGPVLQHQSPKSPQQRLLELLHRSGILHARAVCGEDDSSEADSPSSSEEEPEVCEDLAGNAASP
Sequence of Nuclear receptor subfamily 1 group I member 2 (Mus musculus) (O54915 whole entry, looked up): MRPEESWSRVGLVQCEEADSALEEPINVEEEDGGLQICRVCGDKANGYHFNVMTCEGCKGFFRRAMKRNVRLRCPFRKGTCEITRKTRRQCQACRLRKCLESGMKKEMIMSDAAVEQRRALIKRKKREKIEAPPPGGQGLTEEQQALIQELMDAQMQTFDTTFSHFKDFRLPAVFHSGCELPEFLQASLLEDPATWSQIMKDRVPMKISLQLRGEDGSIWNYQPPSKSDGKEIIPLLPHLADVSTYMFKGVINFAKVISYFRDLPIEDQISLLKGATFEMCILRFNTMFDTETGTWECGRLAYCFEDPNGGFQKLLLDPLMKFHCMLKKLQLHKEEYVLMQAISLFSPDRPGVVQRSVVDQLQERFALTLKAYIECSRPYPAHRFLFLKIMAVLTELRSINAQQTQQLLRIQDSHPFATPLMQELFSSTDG
Sequence of Estrogen receptor (Homo sapiens) (P03372 whole entry, looked up, the tested form may be a part): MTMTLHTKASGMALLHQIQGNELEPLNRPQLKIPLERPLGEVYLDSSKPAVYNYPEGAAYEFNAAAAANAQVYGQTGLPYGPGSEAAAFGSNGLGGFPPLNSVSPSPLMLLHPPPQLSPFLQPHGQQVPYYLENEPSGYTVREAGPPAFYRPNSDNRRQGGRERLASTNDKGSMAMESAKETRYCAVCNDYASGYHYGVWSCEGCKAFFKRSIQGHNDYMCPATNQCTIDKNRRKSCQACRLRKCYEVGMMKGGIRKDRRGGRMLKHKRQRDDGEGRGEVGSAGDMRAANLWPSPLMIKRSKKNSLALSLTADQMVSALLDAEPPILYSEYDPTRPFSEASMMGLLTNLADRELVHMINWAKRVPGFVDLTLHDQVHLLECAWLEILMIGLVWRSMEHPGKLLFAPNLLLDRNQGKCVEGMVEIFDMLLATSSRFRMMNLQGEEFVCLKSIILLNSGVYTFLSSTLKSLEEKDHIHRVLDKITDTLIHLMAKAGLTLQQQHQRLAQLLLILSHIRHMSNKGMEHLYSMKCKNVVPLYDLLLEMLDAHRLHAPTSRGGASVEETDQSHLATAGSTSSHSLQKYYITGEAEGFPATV
Sequence of zebrafish Thyroid Hormone Receptor beta (TRb), thrb (gene 30607) (Q9PVE4 whole entry, looked up): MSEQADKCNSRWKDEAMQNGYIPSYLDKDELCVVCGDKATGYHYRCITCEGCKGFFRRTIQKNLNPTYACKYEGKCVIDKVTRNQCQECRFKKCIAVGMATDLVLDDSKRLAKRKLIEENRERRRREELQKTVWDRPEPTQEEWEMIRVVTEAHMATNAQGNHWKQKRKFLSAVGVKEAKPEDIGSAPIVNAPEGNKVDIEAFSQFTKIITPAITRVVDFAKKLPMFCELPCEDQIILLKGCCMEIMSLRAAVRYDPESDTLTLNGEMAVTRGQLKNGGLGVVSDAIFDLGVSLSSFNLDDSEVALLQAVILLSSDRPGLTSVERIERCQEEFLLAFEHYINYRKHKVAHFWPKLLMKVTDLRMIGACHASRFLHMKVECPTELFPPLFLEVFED
Sequence of mouse Peroxisome Proliferator-activated Receptor gamma (PPARg), Pparg (gene 19016) (P37238 whole entry, looked up, the tested form may be a part): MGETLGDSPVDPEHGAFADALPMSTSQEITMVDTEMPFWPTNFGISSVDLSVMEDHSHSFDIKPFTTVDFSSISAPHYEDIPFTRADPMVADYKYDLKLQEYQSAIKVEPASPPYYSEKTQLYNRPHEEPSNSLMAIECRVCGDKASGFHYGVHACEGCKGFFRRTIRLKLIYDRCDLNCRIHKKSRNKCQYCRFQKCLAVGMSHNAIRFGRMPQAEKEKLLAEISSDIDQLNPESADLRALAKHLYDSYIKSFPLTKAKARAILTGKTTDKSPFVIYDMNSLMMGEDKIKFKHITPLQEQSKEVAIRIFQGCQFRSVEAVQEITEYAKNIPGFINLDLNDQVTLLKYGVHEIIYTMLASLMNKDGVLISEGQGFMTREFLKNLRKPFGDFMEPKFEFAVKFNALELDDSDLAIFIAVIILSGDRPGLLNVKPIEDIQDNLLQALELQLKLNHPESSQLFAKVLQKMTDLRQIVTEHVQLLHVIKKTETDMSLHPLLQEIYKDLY
Sequence of human Thyroid hormone Receptor beta (TRb), THRB (gene 7068) (P10828 whole entry, looked up): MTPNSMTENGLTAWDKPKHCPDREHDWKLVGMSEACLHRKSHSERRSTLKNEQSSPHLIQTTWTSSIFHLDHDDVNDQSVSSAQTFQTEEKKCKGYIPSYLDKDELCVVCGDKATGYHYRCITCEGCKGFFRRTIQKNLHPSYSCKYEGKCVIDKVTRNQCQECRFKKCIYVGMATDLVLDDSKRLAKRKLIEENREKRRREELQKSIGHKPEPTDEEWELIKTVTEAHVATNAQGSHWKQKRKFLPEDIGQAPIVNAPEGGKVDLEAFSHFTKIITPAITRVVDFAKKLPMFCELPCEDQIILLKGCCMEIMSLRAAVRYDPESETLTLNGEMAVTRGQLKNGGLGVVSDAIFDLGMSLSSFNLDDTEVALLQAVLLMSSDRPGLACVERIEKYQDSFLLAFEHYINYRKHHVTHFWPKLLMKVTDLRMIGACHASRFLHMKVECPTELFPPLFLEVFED

CC12CC1(C)C(=O)N(c1cc(Cl)cc(Cl)c1)C2=O (stereo not drawn)
active: [1] 100 µM | [3] 8.41 µM and 6.41 µM | [10] 63.2 µM
inactive: [1] | [2] | [4] | [5] | [6] | [7] | [8] | [9] | [10]

CC(C)C1CCC(Cc2ccc(Cl)cc2)C1(O)Cn1cncn1 (stereo not drawn)
inactive: [11] | [1] | [2] | [4] | [5] | [6] | [7] | [8] | [9] | [10]
active: [11] 7.95 µM | [1] 14.3 µM | [2] 10.2 µM | [3] 715 nM and 257 nM | [12] 42.8 µM | [13] 20 µM | [14] 87.6 µM

Oc1c(I)cc(I)cc1I
active: [11] 3.11 µM | [2] 18 µM and 14.1 µM | [3] 56.6 µM | [4] 100 µM | [5] 26.1 µM and 23.3 µM | [8] 26.3 µM | [12] 69.1 µM | [9] 26 µM | [10] 56.1 µM and 16.2 µM
inactive: [3] | [4] | [6] | [7] | [8]

CC(=O)C=C(C)C
active: [1] 183 µM
not listed: [13] | [14]
inactive: all other assays above

CC(C)(c1ccc(OCC2CO2)cc1)c1ccc(OCC2CO2)cc1 (stereo not drawn)
inactive: [13] | [14]

O=C(O)C(F)(F)C(F)(F)C(F)(F)C(F)(F)C(F)(F)C(F)(F)C(F)(F)C(F)(F)C(F)(F)C(F)(F)F
inactive: [13]

CC(C)(C)CC(C)(C)c1ccc(O)cc1
active: [1] 4.83 µM
inactive: [3] | [6] | [7] | [8] | [10] | [13] | [14]

CCC[CH2][Sn]([CH2]CCC)([CH2]CCC)[O]C(=O)c1ccccc1
active: [13] 1.4 µM | [14] 9.05 µM
